From article PMC4336329 (PLoS ONE, 2015) come the findings set out here.

Hit rate of the full screen: of about 310,000 compounds, about 2,200 (0.71%) showed an effect of 50% or more. Effects have a minus sign here. Only a selection was taken, and strong results are over-represented in it overall.

This assay deals with human ether-à-go-go-related gene (hERG) potassium channel (human, UniProt Q12809). In words: primary screen, population patch clamp on CHO cells stably expressing hERG; higher = less effect of the substance.
Sequence of human ether-à-go-go-related gene (hERG) potassium channel (Q12809 whole entry, looked up): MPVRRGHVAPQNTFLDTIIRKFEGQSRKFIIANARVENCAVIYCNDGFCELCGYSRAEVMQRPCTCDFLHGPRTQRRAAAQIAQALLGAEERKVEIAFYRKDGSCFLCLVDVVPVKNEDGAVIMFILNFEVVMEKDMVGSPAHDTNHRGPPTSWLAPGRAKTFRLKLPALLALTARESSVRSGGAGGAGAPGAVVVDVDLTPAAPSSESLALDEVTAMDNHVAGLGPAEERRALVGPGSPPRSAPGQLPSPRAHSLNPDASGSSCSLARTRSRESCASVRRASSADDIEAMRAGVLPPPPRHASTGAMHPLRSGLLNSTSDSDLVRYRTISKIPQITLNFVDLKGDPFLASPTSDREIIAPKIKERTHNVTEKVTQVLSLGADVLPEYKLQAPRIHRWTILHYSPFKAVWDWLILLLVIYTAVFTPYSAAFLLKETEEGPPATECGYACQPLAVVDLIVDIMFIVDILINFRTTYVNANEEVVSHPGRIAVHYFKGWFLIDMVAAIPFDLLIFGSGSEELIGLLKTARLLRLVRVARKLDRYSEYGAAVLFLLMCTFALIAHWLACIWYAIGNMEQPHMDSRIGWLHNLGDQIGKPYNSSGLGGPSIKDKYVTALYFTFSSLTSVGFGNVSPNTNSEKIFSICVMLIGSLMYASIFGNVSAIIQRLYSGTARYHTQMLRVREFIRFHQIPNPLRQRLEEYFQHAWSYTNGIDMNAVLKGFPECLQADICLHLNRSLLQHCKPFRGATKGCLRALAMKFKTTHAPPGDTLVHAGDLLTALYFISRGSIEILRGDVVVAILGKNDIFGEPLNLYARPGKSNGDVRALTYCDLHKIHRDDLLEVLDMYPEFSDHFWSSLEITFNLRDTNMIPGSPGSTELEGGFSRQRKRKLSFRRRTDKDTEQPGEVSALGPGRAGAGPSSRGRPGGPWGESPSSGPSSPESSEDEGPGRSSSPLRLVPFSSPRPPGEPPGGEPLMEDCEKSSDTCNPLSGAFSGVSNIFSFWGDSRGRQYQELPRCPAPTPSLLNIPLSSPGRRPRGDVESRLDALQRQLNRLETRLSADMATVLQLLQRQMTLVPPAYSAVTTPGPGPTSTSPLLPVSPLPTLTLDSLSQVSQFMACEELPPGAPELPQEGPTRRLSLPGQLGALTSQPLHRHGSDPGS
For the molecule `CC(C)C(=O)N1CCN(c2ccccc2NC(=O)Cc2ccc(Cl)cc2)CC1`, the “hERG current change (%, negative = inhibition) at 1uM” value stood at -38.9%. Then `CCOC(=O)N1CCC(N2CCCC(C(=O)c3cc(C)c(OC)c(C)c3)C2)CC1` (stereo not shown), with -28.1%. Then `COc1ccccc1OCC(O)Cn1c(=N)n(Cc2ccccc2)c2ccccc21.Cl` (stereo not shown), with -39.6%; and `C[n+]1c2n(c3ccccc31)N=C(c1ccccc1)CS2.[Br-]`, with -17.3%; and `Cc1ccc(S(=O)(=O)NCCC(=O)NC2CCCC2)cc1`, with 1.28%. Consider `Cc1ccccc1S(=O)Cc1ccc(C(=O)NCCN2CCOCC2)o1` (stereo not shown), for which the “hERG current change (%, negative = inhibition) at 1uM” value worked out at 25.5%. Then `COc1ccc(CCNC(=O)CSc2nc3c(c(=O)n(C)c(=O)n3C)n2C(C)C)cc1OC`, with -14.5%; and `CCOC(=O)N1CCC(N2C(=O)c3ccccc3C2Nc2c(C)cccc2C)CC1` (stereo not shown), with -57.6%; and `Cc1sc2nc(CN3CCCC3)nc(N3CCN(S(=O)(=O)c4cccs4)CC3)c2c1C`, with -65.2%. Turning to `CN1CCN(CC(=O)Nc2ccc(Cl)cc2C(=O)c2ccccc2)CC1`, the “hERG current change (%, negative = inhibition) at 1uM” value is on record as -83.3%.

Take `CCN(CCn1cccn1)C(=O)CC1C(=O)NCCN1Cc1ccc(OC)c(OC)c1` (stereo not shown): the “hERG current change (%, negative = inhibition) at 1uM” value amounted to 2.76%. Then `COc1cccc(C(=O)Nc2cccc(-c3nnc(-c4ccco4)o3)c2)c1`, with -1.01%; and `CC(NC(=O)c1ccc(S(=O)(=O)N(C)C)cc1)c1ccc(-n2ccnc2)cc1` (stereo not shown), with -40.5%.

On to `CN(C)CCCN(C(=O)c1ccc(Br)s1)c1nc2cc3c(cc2s1)OCO3.Cl`, for which the “hERG current change (%, negative = inhibition) at 1uM” value was 4.06%.

For the molecule `Cc1ccc(NC(=O)CSc2sc3c(O)cc(=O)[nH]c3c2C#N)cc1C`, the “hERG current change (%, negative = inhibition) at 1uM” value is listed as 0.874%. With `CC1=C(C)C(=O)N(c2ccccn2)C1=O`, the “hERG current change (%, negative = inhibition) at 1uM” value was 11.4%.

In the case of `COc1ccc(NC2CCCN(C(=O)CSc3ccccc3)C2)cc1OC` (stereo not shown), the “hERG current change (%, negative = inhibition) at 1uM” value is listed as 4.34%. The figure for `Cl.OCCCN1CCN(CCCOc2ccccc2-c2ccccc2)CC1` is -57.7%. Then `COc1ccc(Br)c(C(=O)OCC(=O)NC2CCCCCC2)c1`, with -1.39%; and `Cc1ccc(S(=O)(=O)Nc2nc(C)c(C(=O)N/N=C/c3ccccc3)s2)cc1`, with 11%. In the case of `COc1cc(Br)c(C(=O)c2nccc3cc(OC)c(OC)cc23)cc1OC`, the “hERG current change (%, negative = inhibition) at 1uM” value is recorded as 10.6%. Consider `COC(=O)c1ccc(OCC(O)CN(CC(C)C)CC(C)C)cc1` (stereo not shown), for which the “hERG current change (%, negative = inhibition) at 1uM” value is recorded as 6.51%. Turning to `CCOC(=O)N1CCN(Cc2nc(N)nc(Nc3ccc(C)cc3)n2)CC1`, the “hERG current change (%, negative = inhibition) at 1uM” value was found to be -37%. As to `CCOc1ccc(C(=O)N2CCCC2)cc1`, the “hERG current change (%, negative = inhibition) at 1uM” value turned out to be 10.9%. Consider `Cc1sc2ncn(CC(=O)N3CCC(C(N)=O)CC3)c(=O)c2c1S(=O)(=O)N1CCOCC1`, for which the “hERG current change (%, negative = inhibition) at 1uM” value is 10.1%.

Take `COc1ccc(CCNC(=O)c2cc(C)oc2C)cc1`: the “hERG current change (%, negative = inhibition) at 1uM” value is 10.3%.

On to `O=C(Nc1ccnn1C1CCN(CC2CC=CCC2)CC1)c1ccccc1Cl` (stereo not shown), for which the “hERG current change (%, negative = inhibition) at 1uM” value was -37.8%. Regarding `COc1cccc(Nc2cc(C)nc3ccccc23)c1`, the “hERG current change (%, negative = inhibition) at 1uM” value is reported as -65.2%.

Regarding `CCN1CCc2nc3ccccc3c(C(=O)Nc3ccc(NC(C)=O)cc3)c2C1`, the “hERG current change (%, negative = inhibition) at 1uM” value is reported as 12.4%.

`CN1CCN(c2ccc(NC(=O)c3ccc([N+](=O)[O-])o3)cc2Cl)CC1`: the “hERG current change (%, negative = inhibition) at 1uM” value is -13.7%. Take `COc1cc(O)c(C(CCN2CCCC(C)C2)c2ccc3c(c2)OCO3)c(OC)c1` (stereo not shown): the “hERG current change (%, negative = inhibition) at 1uM” value is -84.1%. Consider `Cc1ccsc1C(=O)C1CCCN(Cc2cccn2-c2ccc(Cl)cn2)C1` (stereo not shown), for which the “hERG current change (%, negative = inhibition) at 1uM” value was -84.3%.

As for `Cn1c(CSCc2ccccc2)nnc1SCC(=O)Nc1nccs1`, the “hERG current change (%, negative = inhibition) at 1uM” value was found to be -17.6%. As to `CCOc1ccc(CN2CCN(Cc3ccc(C)o3)CC2CCO)cc1` (stereo not shown), the “hERG current change (%, negative = inhibition) at 1uM” value is reported as -87.8%. The figure for `O=C(CO/N=C/c1ccc(OC(F)F)cc1)NCc1ccc(F)cc1` is -52%.

Take `CCCCN(C)Cc1c(C)[nH]c2ccccc2c1=O`: the “hERG current change (%, negative = inhibition) at 1uM” value is -8.8%. As for `Cc1cc(Cl)ccc1NC(=O)COC(=O)c1c(C)noc1C`, the “hERG current change (%, negative = inhibition) at 1uM” value is 7.79%.

In the case of `COCCN(C(=O)COC(=O)c1ccc2[nH]c(C)c(C)c2c1)c1c(N)n(Cc2ccccc2)c(=O)[nH]c1=O`, the “hERG current change (%, negative = inhibition) at 1uM” value is 7.98%. In the case of `COc1ccc(C(=O)C2CCCN(C3CSCCSC3)C2)c(OC)c1` (stereo not shown), the “hERG current change (%, negative = inhibition) at 1uM” value is -4.62%. For the molecule `Cc1[nH]c2ccccc2c1C(=O)/C=C/c1ccccc1Cl`, the “hERG current change (%, negative = inhibition) at 1uM” value amounted to 14.6%. Then `COc1ccc2[nH]c(=O)c(CN(Cc3cccnc3)S(=O)(=O)c3ccccc3F)cc2c1`, with 7.89%; and `O=C(CCN1CCOCC1)NCC(=O)Nc1ccc(Br)cc1C(=O)c1ccccc1`, with -17.6%. Consider `CCCCCc1n[nH]c2c1CCCC2`, for which the “hERG current change (%, negative = inhibition) at 1uM” value came out at 9.3%. With `CC(C)c1ccc(/C=C(\NC(=O)c2ccccc2)C(=O)NCCCN2CCOCC2)cc1`, the “hERG current change (%, negative = inhibition) at 1uM” value is recorded as -35.8%. Take `O=c1oc2cc(Oc3ccc(C(F)(F)F)cc3[N+](=O)[O-])ccc2c2c1CCCC2`: the “hERG current change (%, negative = inhibition) at 1uM” value is on record as 7.24%. Then `Cc1ccccc1CN1CCC(n2nccc2NC(=O)CCCc2ccccc2)CC1`, with 7.05%; and `COC(=O)c1ccc(CN2CCC(n3nccc3NC(=O)C3CCCC3)CC2)cc1`, with -26.7%; and `Cc1ccc(Cn2c(SCC(C)C)nc3c2c(=O)[nH]c(=O)n3C)cc1`, with 9.48%. `O=C(NCCNC(=O)c1cccnc1)c1ccc(Br)cc1`: the “hERG current change (%, negative = inhibition) at 1uM” value is on record as 29.6%. `COc1ccccc1C(=O)N/C(=C\c1ccc(Br)cc1)C(=O)NCCCO`: the “hERG current change (%, negative = inhibition) at 1uM” value is on record as -0.677%. Then `Cn1c(SCCCC(=O)c2ccc(Br)cc2)nnc1-c1ccncc1`, with -51.1%; and `CCC[C@H](CN[C@@H](CNC)[C@H](C)CC)NCCc1cc(C(F)(F)F)cc(C(F)(F)F)c1`, with 0.0872%. Consider `O=C(c1cccc(S(=O)(=O)NCc2ccccc2)c1)N1CCCCC1`, for which the “hERG current change (%, negative = inhibition) at 1uM” value is recorded as 9.32%. Regarding `Cc1cc(Cl)ccc1OCCCC(=O)N1CCN(C)CC1`, the “hERG current change (%, negative = inhibition) at 1uM” value was 0.322%. With `COc1ccc(OCC(=O)N2CCN(C(=O)COc3ccccc3)CC2)cc1`, the “hERG current change (%, negative = inhibition) at 1uM” value is -24.7%.

In the case of `Cc1ccc(-c2nnn(CC(=O)N(c3ccc4c(c3)OCCO4)C(C(=O)NCC3CCCO3)c3ccc(F)cc3)n2)o1` (stereo not shown), the “hERG current change (%, negative = inhibition) at 1uM” value is 10.9%. The figure for `Brc1ccc2c(c1)OCCOCCOCCOCCOCCOCCO2` is -60%; for `COc1ccc(N2C(=O)CC(NCCNc3ccc([N+](=O)[O-])cn3)C2=O)cc1` (stereo not shown) it is -13.7%.
